In the supplement of paper PMC11732987, “Enantioselective OTUD7B fragment discovery through chemoproteomics screening and high-throughput optimisation” (Communications Chemistry, 2025):

Columns and labels:
Test in all cases: log2 ratio of Biotin-Ahx-Ub-VS probe labelling (fragment/DMSO); higher = less target engagement (more negative = stronger competition), active = hit call of the paper (q ≤ 0.05, log2 ratio ≤ -1)
Details in all cases: compound concentration: 200 uM; treatment time: 3 h
[1] = molecular target: T1, USP19 (UniProt O94966)
T1 sequence (whole entry): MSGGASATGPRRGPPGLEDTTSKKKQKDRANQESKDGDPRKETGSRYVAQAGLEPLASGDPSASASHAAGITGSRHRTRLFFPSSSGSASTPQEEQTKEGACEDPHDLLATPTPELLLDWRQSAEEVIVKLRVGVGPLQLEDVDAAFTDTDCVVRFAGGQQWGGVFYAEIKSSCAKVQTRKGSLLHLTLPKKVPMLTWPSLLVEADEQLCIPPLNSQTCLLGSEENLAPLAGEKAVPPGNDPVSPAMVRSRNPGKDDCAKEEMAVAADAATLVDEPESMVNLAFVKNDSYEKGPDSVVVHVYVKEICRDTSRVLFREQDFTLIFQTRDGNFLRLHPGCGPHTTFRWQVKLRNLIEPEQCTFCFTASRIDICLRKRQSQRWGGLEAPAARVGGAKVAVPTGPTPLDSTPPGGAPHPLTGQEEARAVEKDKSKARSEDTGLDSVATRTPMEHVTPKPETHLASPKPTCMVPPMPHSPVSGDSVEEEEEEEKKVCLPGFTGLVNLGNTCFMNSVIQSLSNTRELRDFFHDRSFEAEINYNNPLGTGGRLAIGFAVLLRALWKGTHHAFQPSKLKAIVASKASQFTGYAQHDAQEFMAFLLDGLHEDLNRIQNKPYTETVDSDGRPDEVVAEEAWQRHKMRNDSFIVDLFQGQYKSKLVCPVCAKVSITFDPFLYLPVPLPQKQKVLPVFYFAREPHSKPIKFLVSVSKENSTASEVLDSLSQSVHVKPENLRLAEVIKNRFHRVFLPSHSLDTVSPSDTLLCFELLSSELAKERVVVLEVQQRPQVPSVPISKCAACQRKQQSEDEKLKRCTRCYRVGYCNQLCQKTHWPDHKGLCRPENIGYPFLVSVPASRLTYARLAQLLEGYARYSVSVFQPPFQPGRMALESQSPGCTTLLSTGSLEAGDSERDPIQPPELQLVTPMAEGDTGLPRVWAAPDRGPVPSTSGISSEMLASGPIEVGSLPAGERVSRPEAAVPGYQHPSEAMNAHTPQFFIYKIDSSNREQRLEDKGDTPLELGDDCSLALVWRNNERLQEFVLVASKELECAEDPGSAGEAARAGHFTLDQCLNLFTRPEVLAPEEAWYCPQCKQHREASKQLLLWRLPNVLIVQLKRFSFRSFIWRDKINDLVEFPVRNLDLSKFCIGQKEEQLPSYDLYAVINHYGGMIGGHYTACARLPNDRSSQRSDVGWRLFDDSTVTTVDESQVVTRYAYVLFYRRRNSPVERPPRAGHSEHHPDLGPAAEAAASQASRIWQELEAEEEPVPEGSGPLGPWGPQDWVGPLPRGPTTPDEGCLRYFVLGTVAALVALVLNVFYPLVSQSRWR
Procedure, shortened: (§1)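 HEK293T lysate (495 µg per sample, in Tris/CHAPS/IGEPAL buffer with protease inhibitors) was exposed in triplicate for 3 h to fragment at 200 µM or to vehicle, then to Biotin-Ahx-Ub-VS at 0.5 µM final for 1 h. Labelled DUBs were enriched on NeutrAvidin, digested with LysC and trypsin, and analysed by diaPASEF LC-MS/MS. Spectronaut label-free quantities were normalised to the global median, and values are average log2 ratios of fragment over vehicle from an unpaired t-test. Only proteins with ≥2 unique peptides were used.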

[2] = molecular target: T2, USP22 (UniProt Q9UPT9)
T2 sequence (whole entry): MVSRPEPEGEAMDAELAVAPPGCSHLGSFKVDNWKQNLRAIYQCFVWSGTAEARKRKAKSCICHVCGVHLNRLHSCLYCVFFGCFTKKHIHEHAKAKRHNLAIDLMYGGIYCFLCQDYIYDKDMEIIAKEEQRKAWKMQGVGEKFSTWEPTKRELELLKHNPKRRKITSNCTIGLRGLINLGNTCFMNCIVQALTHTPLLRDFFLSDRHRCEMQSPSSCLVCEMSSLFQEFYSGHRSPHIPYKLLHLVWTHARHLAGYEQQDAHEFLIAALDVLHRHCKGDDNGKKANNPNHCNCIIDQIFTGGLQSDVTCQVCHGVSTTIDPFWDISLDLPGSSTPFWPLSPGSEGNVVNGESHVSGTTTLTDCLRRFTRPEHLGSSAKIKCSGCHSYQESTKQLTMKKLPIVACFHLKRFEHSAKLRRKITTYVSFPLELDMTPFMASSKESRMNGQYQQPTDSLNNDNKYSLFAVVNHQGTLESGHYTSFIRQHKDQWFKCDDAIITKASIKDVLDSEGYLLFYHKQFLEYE
Procedure, shortened: as §1

[3] = molecular target: USP24 (UniProt Q9UPU5)
Sequence of USP24 (Q9UPU5 whole entry): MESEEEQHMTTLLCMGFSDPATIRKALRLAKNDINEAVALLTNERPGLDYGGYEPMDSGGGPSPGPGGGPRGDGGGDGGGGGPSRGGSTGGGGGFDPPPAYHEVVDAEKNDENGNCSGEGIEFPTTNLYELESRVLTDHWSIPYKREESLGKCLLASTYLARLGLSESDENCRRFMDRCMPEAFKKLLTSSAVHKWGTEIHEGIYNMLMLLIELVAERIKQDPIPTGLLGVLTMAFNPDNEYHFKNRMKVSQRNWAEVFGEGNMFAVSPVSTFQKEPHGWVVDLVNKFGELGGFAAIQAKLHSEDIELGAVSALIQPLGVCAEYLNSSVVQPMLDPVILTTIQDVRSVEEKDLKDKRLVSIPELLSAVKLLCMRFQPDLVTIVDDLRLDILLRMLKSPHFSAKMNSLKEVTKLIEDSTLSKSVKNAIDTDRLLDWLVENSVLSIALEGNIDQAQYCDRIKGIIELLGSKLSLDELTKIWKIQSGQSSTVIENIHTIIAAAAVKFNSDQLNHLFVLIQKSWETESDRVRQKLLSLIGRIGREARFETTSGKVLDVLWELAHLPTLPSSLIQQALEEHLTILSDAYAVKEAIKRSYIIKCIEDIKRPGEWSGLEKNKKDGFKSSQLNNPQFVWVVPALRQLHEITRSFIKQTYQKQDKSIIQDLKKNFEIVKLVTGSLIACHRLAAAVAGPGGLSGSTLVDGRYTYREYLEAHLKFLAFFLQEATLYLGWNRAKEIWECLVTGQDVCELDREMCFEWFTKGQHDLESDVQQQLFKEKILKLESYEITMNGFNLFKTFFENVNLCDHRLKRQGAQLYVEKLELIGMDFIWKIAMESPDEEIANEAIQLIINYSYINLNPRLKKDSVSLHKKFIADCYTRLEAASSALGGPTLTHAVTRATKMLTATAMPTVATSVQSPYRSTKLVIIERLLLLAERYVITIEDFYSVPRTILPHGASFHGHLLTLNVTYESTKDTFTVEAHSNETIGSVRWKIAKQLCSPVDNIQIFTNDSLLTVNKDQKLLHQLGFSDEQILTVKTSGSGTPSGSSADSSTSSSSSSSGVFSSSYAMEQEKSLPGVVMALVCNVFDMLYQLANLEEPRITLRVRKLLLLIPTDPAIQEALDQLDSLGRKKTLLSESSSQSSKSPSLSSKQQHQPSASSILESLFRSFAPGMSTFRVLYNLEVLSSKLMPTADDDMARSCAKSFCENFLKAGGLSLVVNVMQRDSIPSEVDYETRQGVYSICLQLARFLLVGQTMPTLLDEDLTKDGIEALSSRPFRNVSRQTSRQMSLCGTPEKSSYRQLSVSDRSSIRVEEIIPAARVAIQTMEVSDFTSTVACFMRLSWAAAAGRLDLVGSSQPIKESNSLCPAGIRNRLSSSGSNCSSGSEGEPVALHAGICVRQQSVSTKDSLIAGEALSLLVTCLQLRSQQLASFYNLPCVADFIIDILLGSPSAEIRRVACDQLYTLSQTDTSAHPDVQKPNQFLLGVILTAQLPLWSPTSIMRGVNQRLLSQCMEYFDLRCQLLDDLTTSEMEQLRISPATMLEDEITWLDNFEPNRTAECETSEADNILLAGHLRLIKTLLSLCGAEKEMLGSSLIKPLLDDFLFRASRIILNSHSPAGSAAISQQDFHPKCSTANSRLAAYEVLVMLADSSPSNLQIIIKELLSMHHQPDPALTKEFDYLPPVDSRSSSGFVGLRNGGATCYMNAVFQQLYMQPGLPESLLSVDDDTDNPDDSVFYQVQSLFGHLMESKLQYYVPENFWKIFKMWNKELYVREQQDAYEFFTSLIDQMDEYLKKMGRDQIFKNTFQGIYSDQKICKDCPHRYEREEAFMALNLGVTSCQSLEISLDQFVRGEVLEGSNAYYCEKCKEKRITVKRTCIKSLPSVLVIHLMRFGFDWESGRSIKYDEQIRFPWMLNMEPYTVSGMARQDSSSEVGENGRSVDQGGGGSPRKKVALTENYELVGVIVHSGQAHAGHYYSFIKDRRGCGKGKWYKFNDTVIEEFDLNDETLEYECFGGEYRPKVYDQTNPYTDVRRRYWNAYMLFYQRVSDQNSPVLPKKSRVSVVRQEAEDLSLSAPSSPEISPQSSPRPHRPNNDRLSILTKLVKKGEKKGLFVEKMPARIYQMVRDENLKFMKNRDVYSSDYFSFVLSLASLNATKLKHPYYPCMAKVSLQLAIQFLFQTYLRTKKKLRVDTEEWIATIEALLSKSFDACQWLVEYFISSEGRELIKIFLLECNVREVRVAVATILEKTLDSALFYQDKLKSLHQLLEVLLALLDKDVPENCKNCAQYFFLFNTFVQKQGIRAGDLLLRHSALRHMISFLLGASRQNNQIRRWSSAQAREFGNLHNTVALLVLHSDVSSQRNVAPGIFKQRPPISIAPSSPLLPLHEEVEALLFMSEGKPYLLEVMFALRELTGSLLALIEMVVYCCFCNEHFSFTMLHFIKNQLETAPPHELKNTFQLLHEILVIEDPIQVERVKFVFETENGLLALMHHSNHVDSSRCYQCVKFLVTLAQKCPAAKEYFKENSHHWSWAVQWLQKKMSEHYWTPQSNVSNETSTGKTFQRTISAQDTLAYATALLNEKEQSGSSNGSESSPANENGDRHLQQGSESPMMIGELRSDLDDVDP
Procedure, shortened: as §1

[4] = molecular target: T3, USP25 (UniProt Q9UHP3)
T3 sequence (whole entry): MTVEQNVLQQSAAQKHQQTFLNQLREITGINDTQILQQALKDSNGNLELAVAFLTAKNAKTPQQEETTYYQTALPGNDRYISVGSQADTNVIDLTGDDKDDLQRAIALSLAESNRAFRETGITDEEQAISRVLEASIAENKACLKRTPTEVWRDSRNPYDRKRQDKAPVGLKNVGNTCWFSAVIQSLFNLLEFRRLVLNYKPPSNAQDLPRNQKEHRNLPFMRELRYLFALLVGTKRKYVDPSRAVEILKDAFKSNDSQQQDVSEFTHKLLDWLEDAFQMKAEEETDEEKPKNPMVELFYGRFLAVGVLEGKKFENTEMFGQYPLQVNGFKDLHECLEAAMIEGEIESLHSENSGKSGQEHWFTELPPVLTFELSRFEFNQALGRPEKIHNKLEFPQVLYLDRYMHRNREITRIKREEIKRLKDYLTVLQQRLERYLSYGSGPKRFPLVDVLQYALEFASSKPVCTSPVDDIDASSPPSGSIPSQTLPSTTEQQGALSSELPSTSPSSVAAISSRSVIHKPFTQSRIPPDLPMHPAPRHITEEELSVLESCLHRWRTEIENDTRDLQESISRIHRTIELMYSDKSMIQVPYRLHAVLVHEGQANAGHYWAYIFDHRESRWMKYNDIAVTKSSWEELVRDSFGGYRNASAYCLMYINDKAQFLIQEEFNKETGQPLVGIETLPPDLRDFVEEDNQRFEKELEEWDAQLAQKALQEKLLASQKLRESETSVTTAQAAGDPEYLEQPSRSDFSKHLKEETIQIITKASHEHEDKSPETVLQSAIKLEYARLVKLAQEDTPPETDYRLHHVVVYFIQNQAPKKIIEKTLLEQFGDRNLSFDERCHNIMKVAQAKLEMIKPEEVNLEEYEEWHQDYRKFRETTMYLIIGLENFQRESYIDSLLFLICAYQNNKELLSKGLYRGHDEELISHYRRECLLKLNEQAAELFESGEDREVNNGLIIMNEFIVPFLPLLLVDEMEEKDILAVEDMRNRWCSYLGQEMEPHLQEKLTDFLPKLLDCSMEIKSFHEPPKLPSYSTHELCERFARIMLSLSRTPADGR
Procedure, shortened: as §1

[5] = molecular target: T4, USP28 (UniProt Q96RU2)
T4 sequence (whole entry): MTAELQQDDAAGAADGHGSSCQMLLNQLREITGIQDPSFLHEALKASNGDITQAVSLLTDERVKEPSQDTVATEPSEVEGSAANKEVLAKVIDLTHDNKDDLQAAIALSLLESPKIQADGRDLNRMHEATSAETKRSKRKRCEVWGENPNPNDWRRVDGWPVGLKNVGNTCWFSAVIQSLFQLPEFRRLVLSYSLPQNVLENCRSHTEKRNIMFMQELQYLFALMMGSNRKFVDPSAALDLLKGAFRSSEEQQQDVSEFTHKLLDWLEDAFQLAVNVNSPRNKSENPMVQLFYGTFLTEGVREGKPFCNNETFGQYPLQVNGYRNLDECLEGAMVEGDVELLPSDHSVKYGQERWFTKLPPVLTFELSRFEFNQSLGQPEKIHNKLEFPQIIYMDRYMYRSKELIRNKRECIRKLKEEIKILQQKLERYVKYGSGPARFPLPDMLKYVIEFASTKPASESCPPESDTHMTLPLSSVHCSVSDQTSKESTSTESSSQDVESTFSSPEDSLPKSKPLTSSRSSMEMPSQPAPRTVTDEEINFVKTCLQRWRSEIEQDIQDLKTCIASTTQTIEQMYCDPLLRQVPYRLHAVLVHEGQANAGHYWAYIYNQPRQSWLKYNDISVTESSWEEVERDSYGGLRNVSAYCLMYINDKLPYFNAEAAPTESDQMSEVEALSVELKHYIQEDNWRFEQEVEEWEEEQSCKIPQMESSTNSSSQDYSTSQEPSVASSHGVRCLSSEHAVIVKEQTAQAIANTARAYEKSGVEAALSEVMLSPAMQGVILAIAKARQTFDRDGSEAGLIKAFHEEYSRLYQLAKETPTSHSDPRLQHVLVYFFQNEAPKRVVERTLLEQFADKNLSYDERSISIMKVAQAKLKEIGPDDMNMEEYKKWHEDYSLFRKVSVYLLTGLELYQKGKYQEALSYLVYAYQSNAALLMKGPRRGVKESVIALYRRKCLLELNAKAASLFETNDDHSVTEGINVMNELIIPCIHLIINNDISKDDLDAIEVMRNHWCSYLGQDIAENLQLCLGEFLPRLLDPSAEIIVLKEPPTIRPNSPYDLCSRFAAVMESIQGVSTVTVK
Procedure, shortened: as §1

Measured: log2 ratio of Biotin-Ahx-Ub-VS probe labelling

O=C(CCl)N1CCCC1c1ccsc1 (stereo not given)
inactive: [1] -0.475 | [2] -0.304 | [3] -0.738 | [4] -0.456 | [5] -0.704
